# Laboratory results reported in the supplement of paper PMC12282887.
# ± gives the standard deviation of the averaged measurements.
# Tested on: E. coli BW25113 marRABp lux reporter
# Experiment: promoter activity interaction Z-score (Lux/OD deviation from empty-vector control); higher = stronger promoter induction by the compound
# Procedure: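 E. coli BW25113 (wild type or ΔmarA/ΔsoxS/Δrob) carrying pTU175 luxCDABE promoter reporters was grown in LB in 384-well plates at 37°C with each of 94 compounds at 4 two-fold concentrations, in biological duplicates. Luminescence and OD600 were read every 30 min for 12 h and integrated as AUC over 8 h (0-8 h WT, 1-9 h mutants). Lux AUC was divided by OD AUC; the interaction score is the residual of a Huber robust fit of each promoter against the empty-vector control, then Z-transformed per promoter.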
compound,measurement,setting,value
CN(C)[C@@H]1C(O)=C(C(N)=O)C(=O)[C@@]2(O)C(O)=C3C(=O)c4c(O)cccc4[C@@](C)(O)[C@H]3C[C@@H]12 [Tetracycline],promoter activity interaction Z-score,"0.056 µg/ml, genetic background: wild type",0.665 ± 0.88
same,promoter activity interaction Z-score,"0.056 µg/ml, genetic background: ΔmarA",1.07 ± 0.1
same,promoter activity interaction Z-score,"0.056 µg/ml, genetic background: Δrob",0.256 ± 0.36
same,promoter activity interaction Z-score,"0.056 µg/ml, genetic background: ΔsoxS",0.136 ± 0.061
same,promoter activity interaction Z-score,"0.11 µg/ml, genetic background: wild type",2.13 ± 0.84
same,promoter activity interaction Z-score,"0.11 µg/ml, genetic background: ΔmarA",1.76 ± 0.44
same,promoter activity interaction Z-score,"0.11 µg/ml, genetic background: Δrob",0.771 ± 0.16
same,promoter activity interaction Z-score,"0.11 µg/ml, genetic background: ΔsoxS",1.22 ± 0.7
same,promoter activity interaction Z-score,"0.22 µg/ml, genetic background: wild type",2.83 ± 0.4
same,promoter activity interaction Z-score,"0.22 µg/ml, genetic background: ΔmarA",3.06 ± 0.18
same,promoter activity interaction Z-score,"0.22 µg/ml, genetic background: Δrob",1.16 ± 0.43
same,promoter activity interaction Z-score,"0.22 µg/ml, genetic background: ΔsoxS",2.13 ± 0.087
same,promoter activity interaction Z-score,"0.44 µg/ml, genetic background: wild type",2.24 ± 1
same,promoter activity interaction Z-score,"0.44 µg/ml, genetic background: ΔmarA",0.451 ± 0.1
same,promoter activity interaction Z-score,"0.44 µg/ml, genetic background: Δrob",0.992 ± 0.29
same,promoter activity interaction Z-score,"0.44 µg/ml, genetic background: ΔsoxS",2.56
O=C(O)c1ccccc1O [Salicylate],promoter activity interaction Z-score,"17.3 µg/ml, genetic background: wild type",0.135 ± 0.01
same,promoter activity interaction Z-score,"17.3 µg/ml, genetic background: ΔmarA",0.0581 ± 0.22
same,promoter activity interaction Z-score,"17.3 µg/ml, genetic background: Δrob",0.184 ± 0.16
same,promoter activity interaction Z-score,"17.3 µg/ml, genetic background: ΔsoxS",-0.0106 ± 0.075
same,promoter activity interaction Z-score,"34.5 µg/ml, genetic background: wild type",0.214 ± 0.13
same,promoter activity interaction Z-score,"34.5 µg/ml, genetic background: ΔmarA",0.401 ± 0.26
same,promoter activity interaction Z-score,"34.5 µg/ml, genetic background: Δrob",0.526 ± 0.052
same,promoter activity interaction Z-score,"34.5 µg/ml, genetic background: ΔsoxS",0.404 ± 0.12
same,promoter activity interaction Z-score,"69.1 µg/ml, genetic background: wild type",0.771 ± 0.2
same,promoter activity interaction Z-score,"69.1 µg/ml, genetic background: ΔmarA",0.666 ± 0.1
same,promoter activity interaction Z-score,"69.1 µg/ml, genetic background: Δrob",0.852 ± 0.25
same,promoter activity interaction Z-score,"69.1 µg/ml, genetic background: ΔsoxS",0.352 ± 0.1
same,promoter activity interaction Z-score,"138.1 µg/ml, genetic background: wild type",7.4 ± 0.11
same,promoter activity interaction Z-score,"138.1 µg/ml, genetic background: ΔmarA",8.571 ± 0.071
same,promoter activity interaction Z-score,"138.1 µg/ml, genetic background: Δrob",6.24 ± 1.4
same,promoter activity interaction Z-score,"138.1 µg/ml, genetic background: ΔsoxS",6.09 ± 1.6
Nc1ccn(C[C@@H](CO)OCP(=O)(O)O)c(=O)n1 [Cidofovir],promoter activity interaction Z-score,"17.4 µg/ml, genetic background: wild type",-0.0416 ± 0.17
same,promoter activity interaction Z-score,"17.4 µg/ml, genetic background: ΔmarA",-0.106 ± 0.11
same,promoter activity interaction Z-score,"17.4 µg/ml, genetic background: Δrob",-0.0241 ± 0.025
same,promoter activity interaction Z-score,"17.4 µg/ml, genetic background: ΔsoxS",0.0975 ± 0.049
same,promoter activity interaction Z-score,"34.9 µg/ml, genetic background: wild type",0.263 ± 0.48
same,promoter activity interaction Z-score,"34.9 µg/ml, genetic background: ΔmarA",-0.336 ± 0.093
same,promoter activity interaction Z-score,"34.9 µg/ml, genetic background: Δrob",0.0475 ± 0.0048
same,promoter activity interaction Z-score,"34.9 µg/ml, genetic background: ΔsoxS",-0.0388 ± 0.24
same,promoter activity interaction Z-score,"69.8 µg/ml, genetic background: wild type",-0.235 ± 0.23
same,promoter activity interaction Z-score,"69.8 µg/ml, genetic background: ΔmarA",-0.157 ± 0.23
same,promoter activity interaction Z-score,"69.8 µg/ml, genetic background: Δrob",-0.0863 ± 0.087
same,promoter activity interaction Z-score,"69.8 µg/ml, genetic background: ΔsoxS",0.0268 ± 0.12
same,promoter activity interaction Z-score,"139.6 µg/ml, genetic background: wild type",0.0629 ± 0.086
same,promoter activity interaction Z-score,"139.6 µg/ml, genetic background: ΔmarA",-0.277 ± 0.08
same,promoter activity interaction Z-score,"139.6 µg/ml, genetic background: Δrob",0.278 ± 0.14
same,promoter activity interaction Z-score,"139.6 µg/ml, genetic background: ΔsoxS",0.18 ± 0.28
